# From PubChem BioAssay AID1159580 (chemical genetic matrix, 2015)
# The whole screen tested about 5,500 compounds, of which about 2,000 (36%) were called active. Another 18% or so got no clear call; they are omitted. The list shows a part of the results. Values without a mark were called inactive. Cut-off read from the data, not from the text of the source: active = normalized growth mostly below about 0.91 (no sharp cut-off); inconclusive = no clear call, values can overlap the other calls; inactive = mostly above about 0.92.
# Test: chemical genetic growth profiling, strain panel (AID 1159580);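 note: tested at 20 µM; growth read once vehicle control cultures reached saturation at 30 °C; 1 = growth at the plate median or of vehicle wells; lower values mean less growth of the strain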
# Details: growth OD
# [1] = S. cerevisiae deletion strains, locus YBR229C, strain ROT2, active compounds read low
# [2] = S. cerevisiae deletion strains, locus YCL061C, strain MRC1, active compounds read low
# [3] = S. cerevisiae deletion strains, locus YDL101C, strain DUN1, active compounds read low
# [4] = S. cerevisiae deletion strains, locus YDL134C, strain PPH21, active compounds read low
# [5] = S. cerevisiae deletion strains, locus YDR150W, strain NUM1, active compounds read low
# [6] = S. cerevisiae deletion strains, locus YEL061C, strain CIN8, active compounds read low
# [7] = S. cerevisiae deletion strains, locus YGR078C, strain PAC10, active compounds read low
# [8] = S. cerevisiae deletion strains, locus YHR030C, strain SLT2, active compounds read low
# [9] = S. cerevisiae deletion strains, locus YHR087W, strain rtc3, active compounds read low
# [10] = S. cerevisiae deletion strains, locus YJR043C, strain POL32, active compounds read low
# [11] = S. cerevisiae deletion strains, locus YJR075W, strain HOC1, active compounds read low
# [12] = S. cerevisiae deletion strains, locus YLR039C, strain RIC1, active compounds read low
# [13] = S. cerevisiae deletion strains, locus YLR058C, strain SHM2 (second series), active compounds read low
# [14] = S. cerevisiae deletion strains, locus YLR085C, strain ARP6, active compounds read low
# [15] = S. cerevisiae deletion strains, locus YLR262C, strain YPT6, active compounds read low
# [16] = S. cerevisiae deletion strains, locus YML094W, strain GIM5, active compounds read low
# [17] = S. cerevisiae deletion strains, locus YMR219W, strain ESC1, active compounds read low
# [18] = S. cerevisiae deletion strains, locus YMR263W, strain SAP30, active compounds read low
# [19] = S. cerevisiae deletion strains, locus YNL153C, strain GIM3, active compounds read low
# [20] = S. cerevisiae deletion strains, locus YNL298W, strain CLA4 (second series), active compounds read low
# [21] = S. cerevisiae deletion strains, locus YNL322C, strain KRE1, active compounds read low
# [22] = S. cerevisiae deletion strains, locus YNR030W, strain Alg12, active compounds read low
# [23] = S. cerevisiae deletion strains, locus YPL055C, strain LGE1, active compounds read low
# [24] = S. cerevisiae deletion strains, locus YPL241C, strain CIN2, active compounds read low
# [25] = S. cerevisiae deletion strains, locus YPR135W, strain CTF4, active compounds read low
structure (smiles),measurement,setting,value
Cc1cc(Br)c(OCC(=O)NN)c2c1CCC2,normalized growth,"S. cerevisiae deletion strains, locus YAL013W, strain DEP1, active compounds read low",1
same,normalized growth,[1],1
same,normalized growth,[2],1.01
same,normalized growth,[3],0.995
same,normalized growth,[4],1
same,normalized growth,[5],1.05
same,normalized growth,[6],0.985
same,normalized growth,[7],0.999
same,normalized growth,[8],0.856
same,normalized growth,[9],0.993
same,normalized growth,[10],0.998
same,normalized growth,[11],0.989
same,normalized growth,"S. cerevisiae deletion strains, locus YKL190W, strain CNB1, active compounds read low",0.989
same,normalized growth,[12],0.608 (active)
same,normalized growth,[13],0.999
same,normalized growth,[14],0.947
same,normalized growth,[15],0.584 (active)
same,normalized growth,[16],0.975
same,normalized growth,[17],1
same,normalized growth,[18],0.961
same,normalized growth,[19],1.02
same,normalized growth,[20],0.979
same,normalized growth,[21],0.994
same,normalized growth,[22],0.997
same,normalized growth,[23],0.915
same,normalized growth,[24],1.02
same,normalized growth,[25],0.906
Cc1ccc(OCC(=O)NN)c2c1CCC2,normalized growth,[1],1
same,normalized growth,[2],0.994
same,normalized growth,[3],1.03
same,normalized growth,[4],1.01
same,normalized growth,[5],1.01
same,normalized growth,[6],1.01
same,normalized growth,[7],0.989
same,normalized growth,[8],0.985
same,normalized growth,[9],1.04
same,normalized growth,[10],0.99
same,normalized growth,[11],0.989
same,normalized growth,[12],0.867
same,normalized growth,[13],1.01
same,normalized growth,[14],1.01
same,normalized growth,[15],0.913
same,normalized growth,[16],1.01
same,normalized growth,[17],0.991
same,normalized growth,[18],1.01
same,normalized growth,"S. cerevisiae deletion strains, locus YMR307W, strain GAS1, active compounds read low",0.963
same,normalized growth,[19],1
same,normalized growth,[20],0.989
same,normalized growth,[21],0.997
same,normalized growth,[22],1.01
same,normalized growth,"S. cerevisiae deletion strains, locus YOL006C, strain TOP1, active compounds read low",1.01
same,normalized growth,[23],1.01
same,normalized growth,[24],1.01
same,normalized growth,[25],0.982
same,normalized growth,"S. cerevisiae strains, strain wild type, active compounds read low",1.01
